Our source for the growth values is PubChem BioAssay (NCI).

Compounds without any hit were thinned out: in the full panel of roughly 83,000, 20% have a hit.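 Cells were grown in 96-well plates and exposed to the test compound at a single concentration for 48 hours; results are reported as percent growth, with values below 10 considered active.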 A number with no mark means an inactive call. Activity calls are given as the source filed them.

Some test systems named below: T-47D breast; BT-549 breast; MDA-MB-435 melanoma; SW-620 colon; MCF7 breast; HCT-116 colon; HCC-2998 colon; KM12 colon.
What all share (experiment): NCI-60 one-dose screen, 48 h (100 = growth as untreated, 0 = no growth, -100 = all killed)
Common to all, as to details: 10 µM unless noted

Consider `NC(N)=NS(=O)(=O)c1ccc(NC2=C(I)C(=O)c3ncccc3C2=O)cc1`, for which the growth in the assay on T-47D breast was 106%; with BT-549 breast, 108%; in the assay with MDA-MB-435 melanoma it was 109%; with SW-620 colon it was 91.1%; in the assay with MCF7 breast, 97.9%; in the assay on HCT-116 colon, 102%. Besides, the growth was 111% with HCC-2998 colon and 105% in the assay with KM12 colon.
`COc1ccc2c(c1)CCc1[nH]nc(-c3cc(OC)c(OC)c(OC)c3)c1-2`: the growth was 31.3% with T-47D breast; 5.42% (active) with BT-549 breast; -30.3% (active) in the assay on MDA-MB-435 melanoma; 20.4% in the assay on SW-620 colon; 6.38% (active) with MCF7 breast; -3.02% (active) in the assay on HCT-116 colon. Besides, the growth in the assay on HCC-2998 colon is 5.58% (active); with KM12 colon, 7.02% (active).
Take `CCN(CC)c1ccc(CNc2cc(C)nc3ccccc23)cc1`: the growth was 39% in the assay with T-47D breast; 71.6% in the assay with BT-549 breast; 65.7% in the assay with MDA-MB-435 melanoma; 76.9% with SW-620 colon; 39.2% with MCF7 breast; 52.1% with HCT-116 colon. The growth is 42.1% in the assay with HCC-2998 colon and 71.9% in the assay with KM12 colon.
As for `O=C(N/N=C/c1cc(Cl)ccc1O)c1ccccc1Nc1ccnc(C(F)(F)F)c1`, the growth in the assay on T-47D breast is 8.91% (active); in the assay with BT-549 breast, 18.7%; in the assay with MDA-MB-435 melanoma, 35.2%; in the assay with SW-620 colon, 36.3%; in the assay on MCF7 breast, 20.6%; in the assay with HCT-116 colon it was 32.2%. The growth was 81.3% with HCC-2998 colon and 34.5% with KM12 colon.
Take `O=C(/C=C/c1cccc(Cl)c1Cl)Nc1ncc(Cc2ccccc2Cl)s1`: the growth is 43.8% in the assay with T-47D breast; 76.7% with BT-549 breast; -46.5% (active) in the assay on MDA-MB-435 melanoma; 27% in the assay with SW-620 colon; 12.7% with MCF7 breast; 24.2% in the assay on HCT-116 colon. For the same compound, the growth with HCC-2998 colon was 76.3%; with KM12 colon, 28.8%.
For `CCc1ccc(CCC(=O)Nc2ncc(Cc3ccccc3)s2)o1`, the growth was 42.5% in the assay with T-47D breast; 63.5% in the assay on BT-549 breast; -54.8% (active) in the assay with MDA-MB-435 melanoma; 28% in the assay with SW-620 colon; 18.7% with MCF7 breast; 23.4% in the assay on HCT-116 colon. Moreover, the figures for the growth with HCC-2998 colon and in the assay with KM12 colon were 35.6% and 18.4%, respectively.
`CCN1C(=O)N(CC)C2C1NN=c1s/c(=C3\C(=O)N(CC(C)C)c4ccccc43)c(=O)n12` (stereo not drawn): the growth in the assay on T-47D breast was 73.8%; in the assay with BT-549 breast it was 17.5%; in the assay with MDA-MB-435 melanoma, -16.4% (active); in the assay on SW-620 colon it was 33.9%; in the assay with MCF7 breast, 15.1%; in the assay on HCT-116 colon, 11.9%. Moreover, the growth in the assay with HCC-2998 colon was 13.8%; in the assay with KM12 colon, 20.9%.
Consider `CCOC(=O)c1c(C)nc2ccccc2c1/C=C/c1ccccc1`, for which the growth in the assay on T-47D breast is 25.7%; in the assay on BT-549 breast, 61.7%; with MDA-MB-435 melanoma, 70.2%; with SW-620 colon, 91.1%; in the assay on MCF7 breast, 65.5%; in the assay on HCT-116 colon, 59.5%. Besides, the growth in the assay with HCC-2998 colon was 87.2%; in the assay with KM12 colon, 71.8%.
`O=C(CCCCCCN1CC(=O)N2[C@H](c3ccc(Br)cc3)c3[nH]c4ccccc4c3C[C@@H]2C1=O)NO`: the growth in the assay on T-47D breast was 9.61% (active); in the assay with BT-549 breast, 55.1%; in the assay with MDA-MB-435 melanoma it was 26.2%; in the assay on SW-620 colon, 20.4%; with MCF7 breast, 28.4%; with HCT-116 colon, 14.8%. The growth is 67.5% in the assay with HCC-2998 colon and 60.9% in the assay on KM12 colon.
For the compound `Nc1nc(NC(=O)Nc2ccc(C(=O)O)cc2)nn1-c1ccc(S(N)(=O)=O)cc1`, the growth in the assay on T-47D breast was 102%; in the assay on BT-549 breast it was 91.3%; in the assay on MDA-MB-435 melanoma, 98.2%; in the assay with SW-620 colon it was 87.7%; in the assay on MCF7 breast, 98.7%; with HCT-116 colon, 95.4%. The growth was 107% in the assay with HCC-2998 colon and 89.6% with KM12 colon.
For `COc1ccc(-c2nn(-c3ccccc3)cc2/C=C/C(=O)NNC(=O)Nc2ccc(C)cc2)cc1`, the growth in the assay on T-47D breast was 92.3%; in the assay on BT-549 breast it was 114%; in the assay with MDA-MB-435 melanoma it was 99.9%; with SW-620 colon, 95.1%; with MCF7 breast, 91.9%; in the assay on HCT-116 colon it was 77.7%. In addition, the growth is 96.7% with HCC-2998 colon and 101% in the assay on KM12 colon.
In the case of `C#CCNC(=O)[C@]1(C)CCC[C@@]2(C)[C@H]1CC=C1C=C(C(C)C)CC[C@@H]12`, the growth with T-47D breast is 85.2%; in the assay with BT-549 breast, 100%; with MDA-MB-435 melanoma, 104%; in the assay with SW-620 colon, 109%; with MCF7 breast it was 85.6%; with HCT-116 colon, 107%. In addition, the growth with HCC-2998 colon and in the assay with KM12 colon was 100% throughout.
In the case of `C/C(=N\O)c1ccc(NC(=O)CSc2nnc(-c3cc(-c4ccc(S(C)(=O)=O)cc4)nc4ccccc34)n2-c2ccccc2)cc1`, the growth in the assay with T-47D breast was 63%; with BT-549 breast, 88.2%; in the assay with MDA-MB-435 melanoma, 93.5%; in the assay on SW-620 colon, 97.4%; with MCF7 breast, 85.6%; with HCT-116 colon, 83.7%. Also, the growth with HCC-2998 colon is 105%; in the assay with KM12 colon it was 81.9%.
For `CS(=O)(=O)Nc1cc(-c2ccc3ncc(C#N)c(Nc4ccc(F)c(Cl)c4)c3c2)cnc1Cl`, the growth in the assay on T-47D breast is -13.3% (active); in the assay on BT-549 breast it was -14.5% (active); with MDA-MB-435 melanoma it was 2.34% (active); with SW-620 colon it was 5.69% (active); in the assay on MCF7 breast it was 4.03% (active); in the assay on HCT-116 colon, 4% (active). The growth with HCC-2998 colon is 6.92% (active); in the assay on KM12 colon it was 8.82% (active).
For `Cc1ccc(C=C2C(=O)NC(=O)NC2=O)cc1`, the growth is 113% in the assay with T-47D breast; 104% in the assay on BT-549 breast; 109% in the assay on MDA-MB-435 melanoma; 109% in the assay on SW-620 colon; 98.8% with MCF7 breast; 108% in the assay on HCT-116 colon. Besides, the values for the growth in the assay on HCC-2998 colon and in the assay with KM12 colon were 112% and 108%, respectively.
In the case of `COc1ccc(CNc2c3ccccc3nc3ccccc23)c(OC)c1`, the growth in the assay with T-47D breast was 52.9%; with BT-549 breast, 66.7%; in the assay on MDA-MB-435 melanoma it was 38.7%; in the assay on SW-620 colon it was 20.7%; with MCF7 breast, 14.5%; in the assay with HCT-116 colon it was 12.8%. Further, the growth with HCC-2998 colon was 35.6%; with KM12 colon, 54.3%.
